Experimental findings from PubChem BioAssay (EPA / NIEHS) are described below.

Assay [1] addresses Cellular tumor antigen p53 (Homo sapiens) (UniProt P04637). Briefly: TOX21_p53_BLA_p4_ratio: Tox21 HCT-116 p53 Agonism Beta-lactamase Assay, Ratio, Phase 4 (AID 2283601). Summed up:
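Signal is the blue/green (460nm/530nm) ratio of cleaved versus uncleaved CCF4-AM substrate, read after 2 h substrate loading. Cells were HCT116 carrying the p53-responsive beta-lactamase reporter, dosed 16 h at 37C, 5% CO2; CellTiter-Glo measured in parallel.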

Assay [2] is described as follows: Tanguay_ZF_120hpf_MORT_legacy: (Legacy) Oregon State University Tanguay Lab 120 Hour Post-fertilization zebrafish Assay for Mortality (AID 2283633). Summed up:
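5D WT zebrafish, chorion removed 4 hpf; 1 embryo/well from 6 hpf; static exposure to 120 hpf, 28C, dark, sealed. Final DMSO 0.64%. Readout: binary mortality, brightfield, 24 + 120 hpf; DMSO as negative control.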

The nature of assay [3]: Tanguay_ZF_120hpf_YSE_legacy: (Legacy) Oregon State University Tanguay Lab 120 Hour Post-fertilization zebrafish Assay for Yolk Sac Edema (AID 2283634). Summed up:
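Dechorionate (pronase, 4 hpf) → place one 6 hpf embryo per well → static compound exposure, sealed and foil-covered, 28C, to 120 hpf → record yolk sac edema as present or absent. Final DMSO 0.64%.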

Assay [4] in a line: Tanguay_ZF_120hpf_AXIS_legacy: (Legacy) Oregon State University Tanguay Lab 120 Hour Post-fertilization zebrafish Assay for Body Axis Malformation (AID 2283635). Summed up: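 Chorion is removed with pronase at 4 hpf, then single 6 hpf embryos are dosed (final DMSO 0.64%) and held statically at 28C in sealed, foil-covered plates. At 120 hpf body axis malformation is recorded as present or absent.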

The nature of assay [5]: Tanguay_ZF_120hpf_EYE_legacy: (Legacy) Oregon State University Tanguay Lab 120 Hour Post-fertilization zebrafish Assay for Eye Malformation (AID 2283636). Summed up:
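Read-out is binary presence or absence of eye malformation, scored by brightfield microscopy at 120 hpf. Single larvae were exposed from 6 hpf in embryo medium containing 0.64% DMSO, with DMSO as baseline.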

The nature of assay [6]: Tanguay_ZF_120hpf_SNOU_legacy: (Legacy) Oregon State University Tanguay Lab 120 Hour Post-fertilization zebrafish Assay for Snout Malformation (AID 2283637). Summed up:
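Snout malformation read as a yes/no call on brightfield images of 120 hpf larvae (Tropical 5D strain). Static exposure began at 6 hpf on dechorionated embryos in 0.64% DMSO, with gain of signal analysed versus DMSO controls.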

Assay [7] is described as follows: Tanguay_ZF_120hpf_OTIC_legacy: (Legacy) Oregon State University Tanguay Lab 120 Hour Post-fertilization zebrafish Assay for Otic Vesicle Malformation (AID 2283639). Summed up: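 Otic vesicle malformation is read as a yes/no morphology call at 120 hpf. Exposure is static at 28C with 0.64% (vol/vol) DMSO; embryos that die are excluded from non-mortality endpoints.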

Assay [8] can be described thus: Tanguay_ZF_120hpf_PE_legacy: (Legacy) Oregon State University Tanguay Lab 120 Hour Post-fertilization zebrafish Assay for Pericardial Edema (AID 2283640). Summed up: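 Embryos from wild-type 5D adults were staged, then dosed in 0.64% DMSO. They were kept sealed in the dark at 28C until 120 hpf. Pericardial edema was then recorded as present or absent.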
Assay [9] is described as follows: Tanguay_ZF_120hpf_BRAI_legacy: (Legacy) Oregon State University Tanguay Lab 120 Hour Post-fertilization zebrafish Assay for Brain Malformation (AID 2283641). Summed up:
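Wild-type 5D larvae, static waterborne exposure to 120 hpf, 28C, 0.64% v/v DMSO. Brightfield scoring of brain defects, binary; dead embryos excluded. Positive ctrl 5uM trimethyltin chloride.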

Assay [10] in a line: Tanguay_ZF_120hpf_SOMI_legacy: (Legacy) Oregon State University Tanguay Lab 120 Hour Post-fertilization zebrafish Assay for Somite Malformation (AID 2283647). Summed up: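 Read-out: presence or absence of somite malformation in 120 hpf larvae, gain-of-signal relative to DMSO baseline. Embryos lacked chorion (pronase, 4 hpf) and were exposed statically from 6 hpf at 28C; dead larvae not scored.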

The nature of assay [11]: Tanguay_ZF_120hpf_PFIN_legacy: (Legacy) Oregon State University Tanguay Lab 120 Hour Post-fertilization zebrafish Assay for Pectoral Fin Malformation (AID 2283648).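 Note: each larva judged yes or no for fin defect by brightfield with dead larvae skipped.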 Summed up:
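5D WT zebrafish; pronase dechorionation 4 hpf; 1 embryo/well at 6 hpf; static exposure to 120 hpf, 28C, sealed, foil-covered; final DMSO 0.64% v/v; 5 uM trimethyltin chloride positive control; fin defect scored yes/no.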

The nature of assay [12]: Tanguay_ZF_120hpf_CFIN_legacy: (Legacy) Oregon State University Tanguay Lab 120 Hour Post-fertilization zebrafish Assay for Caudal Fin Malformation (AID 2283649). Summed up:
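Binary presence or absence of caudal fin malformation at 120 hpf, read by brightfield microscopy, with DMSO as baseline. Larvae came from 5D wild-type embryos exposed statically from 6 hpf at 28C after pronase dechorionation.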

Assay [13] is described as follows: Tanguay_ZF_120hpf_PIG_legacy: (Legacy) Oregon State University Tanguay Lab 120 Hour Post-fertilization zebrafish Assay for Pigmentation Malformation (AID 2283650). Summed up: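 Pronase dechorionation at 4 hpf; embryos plated at 6 hpf, one per well; static exposure, sealed and foil-covered, 28C, to 120 hpf; pigmentation read by brightfield, binary; DMSO 0.64% baseline, 5uM trimethyltin chloride positive control.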

The nature of assay [14]: Tanguay_ZF_120hpf_CIRC_legacy: (Legacy) Oregon State University Tanguay Lab 120 Hour Post-fertilization zebrafish Assay for Circulatory Malformation (AID 2283651). Summed up:
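Using wild-type Tropical 5D zebrafish, we exposed dechorionated embryos from 6 to 120 hpf in embryo medium with 0.64% DMSO. Circulatory defects were scored as present or absent; 5uM trimethyltin chloride served as positive control.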

A short description of assay [15]: Tanguay_ZF_120hpf_SWIM_legacy: (Legacy) Oregon State University Tanguay Lab 120 Hour Post-fertilization zebrafish Assay for Swim Bladder Malformation (AID 2283654).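 Note: swim bladder malformation in each larva scored yes or no under brightfield.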 Summed up: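 Embryos lacking chorions were exposed individually and statically to test chemical from 6 to 120 hpf at 28C, with 0.64% DMSO as vehicle. At 120 hpf, swim bladder malformation was recorded as present or absent by brightfield microscopy.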

Assay [16] is described as follows: Tanguay_ZF_120hpf_TRUN_legacy: (Legacy) Oregon State University Tanguay Lab 120 Hour Post-fertilization zebrafish Assay for Truncated Body (AID 2283655). Summed up:
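Truncated body is recorded as a binary endpoint at 120 hpf by brightfield imaging of wild-type 5D larvae. Exposure runs statically from 6 hpf at 28C with 0.64% DMSO; embryos dying earlier are not scored.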

Assay [17] can be described thus: Tanguay_ZF_120hpf_NC_legacy: (Legacy) Oregon State University Tanguay Lab 120 Hour Post-fertilization zebrafish Assay for Notochord and Tail Malformation (AID 2283656). Summed up: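 Dechorionated 5D zebrafish, 1/well from 6 hpf; static exposure to 120 hpf, 28C, sealed, dark; final DMSO 0.64% v/v. NC scored binary (present/absent); dead embryos not scored. Fit vs DMSO baseline, gain direction.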

The nature of assay [18]: Tanguay_ZF_120hpf_JAW_legacy: (Legacy) Oregon State University Tanguay Lab 120 Hour Post-fertilization zebrafish Assay for Jaw Malformation (AID 2283638). Summed up: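 Steps: dechorionate 4 hpf embryos (pronase); plate 1/well at 6 hpf; add test chemical, 0.64% DMSO final; seal, cover, hold at 28C statically to 120 hpf; score jaw defect presence/absence microscopically. Dead embryos not scored.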

Records with an inconclusive call do not appear. Calls of active or inactive are those of the source. Rule for the calls: active = hit-call score of the fitted dose curve at least 0.9, where 1 is the maximum; inconclusive = response in the unintended direction; inactive = score below 0.9.

Sequence of Cellular tumor antigen p53 (Homo sapiens) (P04637 whole entry, looked up): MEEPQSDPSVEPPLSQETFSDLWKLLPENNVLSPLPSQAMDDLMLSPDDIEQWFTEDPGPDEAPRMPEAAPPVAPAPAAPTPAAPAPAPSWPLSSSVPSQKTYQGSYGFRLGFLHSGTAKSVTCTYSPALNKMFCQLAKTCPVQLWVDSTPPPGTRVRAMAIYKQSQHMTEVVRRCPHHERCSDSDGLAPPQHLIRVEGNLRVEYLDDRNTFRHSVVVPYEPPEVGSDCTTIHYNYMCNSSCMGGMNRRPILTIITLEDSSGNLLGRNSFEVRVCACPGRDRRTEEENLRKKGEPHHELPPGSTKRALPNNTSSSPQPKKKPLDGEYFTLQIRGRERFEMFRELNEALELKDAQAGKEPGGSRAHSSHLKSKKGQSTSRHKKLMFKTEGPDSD

Take `O=P(O)(O)CCCl`: the result in [1], in [2], in assay [3], in [4], in [5] and in assay [6] was inactive. Further, the outcome in assay [7], in assay [8], in assay [9], in assay [10], in assay [11] and in assay [12] was inactive. Moreover, the call in assay [13], in assay [14], in assay [15], in [16] and in assay [17] was inactive.
In the case of `Cn1c(-c2ccccc2)cc(-c2ccccc2)[n+]1C`, the outcome in assay [1], in assay [2], in [3], in assay [4], in assay [5] and in assay [6] was inactive. The result in assay [18], in assay [7], in [8], in assay [9], in assay [10] and in [11] was inactive. In addition, the molecule was called inactive in assay [12], in assay [13], in assay [14], in [15], in [16] and in assay [17].
With `N#CN=C1SCCN1Cc1ccc(Cl)nc1`, the outcome in assay [1], in assay [2], in assay [3], in assay [4], in [5] and in assay [6] was inactive. In addition, the molecule was called inactive in [18], in assay [7], in assay [8], in assay [9], in [10] and in assay [11]. Besides, the molecule was called inactive in [12], in assay [13], in assay [14], in [15] and in [16].
As a reminder, the AC50 is the concentration at which the activity in the assay is half-maximal. Regarding `CC(C)N1C(=O)N(c2ccccc2)CSC1=NC(C)(C)C`, the AC50 in [1] is 87.2 µM (active). The molecule was called inactive in assay [2], in assay [3], in assay [4], in assay [5], in assay [6] and in [18]. The outcome in assay [7], in [8], in assay [10], in assay [11], in [12] and in assay [13] was inactive. The call in [15], in [16] and in [17] was inactive.
Turning to `CS(=O)(=O)c1ccc(C(=O)C2C(=O)CCCC2=O)c([N+](=O)[O-])c1`, the outcome in assay [1], in [2], in [3], in assay [4], in assay [5] and in assay [6] was inactive. The result in assay [18], in assay [7], in assay [8], in [9], in assay [10] and in assay [11] was inactive. The call in assay [12], in assay [13], in assay [14], in assay [15], in assay [16] and in [17] was inactive.
As for `COP(=O)(OC)O/C(C)=C/C(=O)N(C)C`, the outcome in assay [1], in assay [2], in [3], in assay [4], in assay [5] and in assay [6] was inactive. Besides, the call in assay [18], in assay [7], in assay [8], in [9], in assay [10] and in assay [11] was inactive. The call in [12], in assay [13], in assay [14], in [15], in assay [16] and in [17] was inactive.
On to `CNC(=O)Oc1cccc2ccccc12`, for which the outcome in assay [1], in assay [2], in assay [3], in assay [4], in [5] and in [6] was inactive. Besides, the molecule was called inactive in assay [18], in assay [7], in [8], in [9], in assay [10] and in assay [12]. For the same molecule, the molecule was called inactive in assay [14], in assay [15] and in assay [16].
As for `COC(=O)NS(=O)(=O)c1ccc(N)cc1`, the result in assay [1], in assay [2], in [3], in assay [4], in assay [5] and in [6] was inactive. The outcome in assay [18], in assay [8], in assay [9], in [11], in assay [12] and in [13] was inactive. Moreover, the result in assay [15], in assay [16] and in [17] was inactive.
